Laboratory results: PubChem BioAssay AID1159580 (chemical genetic matrix, 2015)
Several values for one entry are separate records, joined by “and”; a condition that tells them apart may be missing. Equal entries are not always repeated. In all, about 5,500 compounds went through this assay and about 2,000 (36%) were called active. About 18% were inconclusive and are not listed. The list shows a part of the results. Unmarked numbers belong to inactive results. Rule as the data show it: active = normalized growth mostly below about 0.91 (no sharp cut-off); inconclusive = no clear call, values can overlap the other calls; inactive = mostly above about 0.92.

Experiment: chemical genetic growth profiling, strain panel (AID 1159580);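 also: tested at 20 µM; growth read once vehicle control cultures reached saturation at 30 °C; 1 = growth at the plate median or of vehicle wells; lower values mean less growth of the strain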
Details: S. cerevisiae deletion strains, growth OD

**Q.** For `COC(=O)c1c(C)cc(OC)cc1O`, which normalized growth (locus YAL013W, strain DEP1, stronger effect = lower value) is on record?
**A.** Its normalized growth is 1.02.

**Q.** What about the normalized growth (locus YAL021C, strain ccr4, stronger effect = lower value) of the same molecule?
**A.** Its normalized growth is 1.02.

**Q.** What about the normalized growth (locus YAL026C, strain drs2, stronger effect = lower value) of the same molecule?
**A.** Its normalized growth is 0.984.

**Q.** What about the normalized growth (locus YAL030W, strain snc1, stronger effect = lower value) of the same molecule?
**A.** The normalized growth was 0.971.

**Q.** What about the normalized growth (locus YBL061C, strain skt5, stronger effect = lower value) of the same molecule?
**A.** Its normalized growth is 0.988.

**Q.** What about the normalized growth (locus YBR009C, strain hhf1, stronger effect = lower value) of the same molecule?
**A.** The normalized growth was 0.978.

**Q.** And the normalized growth (locus YBR021W, strain FUR4, stronger effect = lower value)?
**A.** The normalized growth was 1.02.

**Q.** And the normalized growth (locus YBR023C, strain chs3, stronger effect = lower value)?
**A.** The normalized growth was 0.973.

**Q.** What about the normalized growth (locus YBR171W, strain sec66, stronger effect = lower value) of the same molecule?
**A.** The normalized growth was 0.961.

**Q.** What about the normalized growth (locus YBR229C, strain ROT2, stronger effect = lower value) of the same molecule?
**A.** Its normalized growth is 0.996.

**Q.** And the normalized growth (locus YBR231C, strain swc5, stronger effect = lower value)?
**A.** The normalized growth was 0.978.

**Q.** What about the normalized growth (locus YBR279W, strain paf1, stronger effect = lower value) of the same molecule?
**A.** Its normalized growth is 0.988.

**Q.** And the normalized growth (locus YCL011C, strain gbp2, stronger effect = lower value)?
**A.** The normalized growth was 0.969.

**Q.** What about the normalized growth (locus YCL016C, strain dcc1, stronger effect = lower value) of the same molecule?
**A.** The normalized growth was 0.966.

**Q.** What about the normalized growth (locus YCL029C, strain bik1, stronger effect = lower value) of the same molecule?
**A.** The normalized growth was 0.976.

**Q.** What about the normalized growth (locus YCL069W, strain vba3, stronger effect = lower value) of the same molecule?
**A.** The normalized growth was 0.989.

**Q.** What about the normalized growth (locus YCR088W, strain abp1, stronger effect = lower value) of the same molecule?
**A.** Its normalized growth is 0.971.

**Q.** And the normalized growth (locus YDL005C, strain med2, stronger effect = lower value)?
**A.** The normalized growth was 0.985.

**Q.** And the normalized growth (locus YDL035C, strain GPR1, stronger effect = lower value)?
**A.** The normalized growth was 1.

**Q.** What about the normalized growth (locus YDL040C, strain nat1, stronger effect = lower value) of the same molecule?
**A.** Its normalized growth is 0.98.

**Q.** And the normalized growth (locus YDL074C, strain BRE1, stronger effect = lower value)?
**A.** Its normalized growth is 1.02.

**Q.** What about the normalized growth (locus YDL101C, strain DUN1, stronger effect = lower value) of the same molecule?
**A.** Its normalized growth is 1.

**Q.** And the normalized growth (locus YDL134C, strain PPH21, stronger effect = lower value)?
**A.** Its normalized growth is 1.

**Q.** And the normalized growth (locus YDL185W, strain tfp1, stronger effect = lower value)?
**A.** The normalized growth was 0.987.

**Q.** What about the normalized growth (locus YDL192W, strain arf1, stronger effect = lower value) of the same molecule?
**A.** Its normalized growth is 0.985.

**Q.** What about the normalized growth (locus YDR001C, strain nth1, stronger effect = lower value) of the same molecule?
**A.** The normalized growth was 0.983.

**Q.** What about the normalized growth (locus YDR069C, strain doa4, stronger effect = lower value) of the same molecule?
**A.** The normalized growth was 0.98.

**Q.** What about the normalized growth (locus YDR101C, strain arx1, stronger effect = lower value) of the same molecule?
**A.** The normalized growth was 0.954.

**Q.** And the normalized growth (locus YDR137W, strain rgp1, stronger effect = lower value)?
**A.** Its normalized growth is 1.01.

**Q.** What about the normalized growth (locus YDR150W, strain NUM1, stronger effect = lower value) of the same molecule?
**A.** The normalized growth was 0.989.

**Q.** And the normalized growth (locus YDR159W, strain sac3, stronger effect = lower value)?
**A.** Its normalized growth is 0.953.

**Q.** What about the normalized growth (locus YDR162C, strain NBP2, stronger effect = lower value) of the same molecule?
**A.** Its normalized growth is 0.997.

**Q.** And the normalized growth (locus YDR195W, strain ref2)?
**A.** The normalized growth was 1.03.

**Q.** And the normalized growth (locus YDR297W, strain sur2, stronger effect = lower value)?
**A.** The normalized growth was 0.984.

**Q.** What about the normalized growth (locus YDR318W, strain mcm21, stronger effect = lower value) of the same molecule?
**A.** The normalized growth was 0.962.

**Q.** And the normalized growth (locus YDR334W, strain swr1, stronger effect = lower value)?
**A.** Its normalized growth is 0.984.

**Q.** What about the normalized growth (locus YDR335W, strain msn5, stronger effect = lower value) of the same molecule?
**A.** The normalized growth was 0.994.

**Q.** And the normalized growth (locus YDR388W, stronger effect = lower value)?
**A.** Its normalized growth is 0.986.

**Q.** And the normalized growth (locus YDR392W, strain spt3, stronger effect = lower value)?
**A.** Its normalized growth is 0.913.

**Q.** And the normalized growth (locus YDR502C, strain sam2, stronger effect = lower value)?
**A.** Its normalized growth is 0.962.

**Q.** What about the normalized growth (locus YEL003W, strain gim4, stronger effect = lower value) of the same molecule?
**A.** The normalized growth was 0.975.

**Q.** What about the normalized growth (locus YEL037C, strain rad23, stronger effect = lower value) of the same molecule?
**A.** The normalized growth was 0.991.

**Q.** And the normalized growth (locus YEL061C, strain CIN8 (second series), stronger effect = lower value)?
**A.** The normalized growth was 0.98.

**Q.** What about the normalized growth (locus YEL061C, strain CIN8, stronger effect = lower value) of the same molecule?
**A.** The normalized growth was 0.989.

**Q.** And the normalized growth (locus YER015W, strain faa2, stronger effect = lower value)?
**A.** Its normalized growth is 0.98.

**Q.** And the normalized growth (locus YER016W, strain bim1, stronger effect = lower value)?
**A.** The normalized growth was 0.984.

**Q.** And the normalized growth (locus YER110C, stronger effect = lower value)?
**A.** Its normalized growth is 0.947.

**Q.** And the normalized growth (locus YER111C, strain swi4, stronger effect = lower value)?
**A.** The normalized growth was 0.966.

**Q.** And the normalized growth (locus YER155C, strain BEM2 (second series), stronger effect = lower value)?
**A.** Its normalized growth is 0.858 (active).

**Q.** What about the normalized growth (locus YER155C, strain BEM2, stronger effect = lower value) of the same molecule?
**A.** Its normalized growth is 0.994.

**Q.** And the normalized growth (locus YER167W, strain BCK2, stronger effect = lower value)?
**A.** The normalized growth was 0.993.

**Q.** And the normalized growth (locus YFR010W, strain ubp6, stronger effect = lower value)?
**A.** The normalized growth was 0.992.

**Q.** What about the normalized growth (locus YGL078C, strain dbp3, stronger effect = lower value) of the same molecule?
**A.** The normalized growth was 0.993.

**Q.** And the normalized growth (locus YGL086W, strain mad1, stronger effect = lower value)?
**A.** The normalized growth was 0.988.

**Q.** And the normalized growth (locus YGL167C, strain pmr1, stronger effect = lower value)?
**A.** Its normalized growth is 0.977.

**Q.** What about the normalized growth (locus YGL173C, strain kem1, stronger effect = lower value) of the same molecule?
**A.** Its normalized growth is 0.971.

**Q.** And the normalized growth (locus YGL227W, strain vid30, stronger effect = lower value)?
**A.** Its normalized growth is 0.969.

**Q.** And the normalized growth (locus YGL240W, strain doc1, stronger effect = lower value)?
**A.** Its normalized growth is 0.938.

**Q.** What about the normalized growth (locus YGL248W, strain PDE1, stronger effect = lower value) of the same molecule?
**A.** Its normalized growth is 0.997.

**Q.** What about the normalized growth (locus YGL253W, strain hxk2, stronger effect = lower value) of the same molecule?
**A.** Its normalized growth is 0.979.

**Q.** What about the normalized growth (locus YGR078C, strain PAC10, stronger effect = lower value) of the same molecule?
**A.** Its normalized growth is 0.984.

**Q.** And the normalized growth (locus YGR135W, strain pre9, stronger effect = lower value)?
**A.** The normalized growth was 0.962.

**Q.** And the normalized growth (locus YGR229C, strain SMI1, stronger effect = lower value)?
**A.** The normalized growth was 1.03.

**Q.** And the normalized growth (locus YGR252W, strain gcn5, stronger effect = lower value)?
**A.** The normalized growth was 1.02.

**Q.** What about the normalized growth (locus YHR013C, strain ard1, stronger effect = lower value) of the same molecule?
**A.** Its normalized growth is 1.02.

**Q.** What about the normalized growth (locus YHR027C, strain rpn1, stronger effect = lower value) of the same molecule?
**A.** Its normalized growth is 0.997.

**Q.** And the normalized growth (locus YHR030C, strain SLT2, stronger effect = lower value)?
**A.** Its normalized growth is 0.993 and 1.04.

**Q.** What about the normalized growth (locus YHR079C, strain IRE1 (second series), stronger effect = lower value) of the same molecule?
**A.** The normalized growth was 0.961.

**Q.** And the normalized growth (locus YHR079C, strain IRE1, stronger effect = lower value)?
**A.** The normalized growth was 1.02.

**Q.** What about the normalized growth (locus YHR094C, strain hxt1, stronger effect = lower value) of the same molecule?
**A.** The normalized growth was 0.99.

**Q.** What about the normalized growth (locus YHR129C, strain ARP1, stronger effect = lower value) of the same molecule?
**A.** The normalized growth was 0.999.

**Q.** What about the normalized growth (locus YHR142W, strain chs7, stronger effect = lower value) of the same molecule?
**A.** The normalized growth was 0.954.

**Q.** What about the normalized growth (locus YHR200W, strain rpn10, stronger effect = lower value) of the same molecule?
**A.** The normalized growth was 0.965.

**Q.** And the normalized growth (locus YIL066C, strain RNR3, stronger effect = lower value)?
**A.** Its normalized growth is 1.

**Q.** What about the normalized growth (locus YIL073C, strain SPO22, stronger effect = lower value) of the same molecule?
**A.** The normalized growth was 0.991.

**Q.** What about the normalized growth (locus YIL125W, strain kgd1, stronger effect = lower value) of the same molecule?
**A.** The normalized growth was 0.984.

**Q.** And the normalized growth (locus YIR030C, strain dcg1, stronger effect = lower value)?
**A.** Its normalized growth is 0.972.

**Q.** And the normalized growth (locus YJL092W, strain hpr5, stronger effect = lower value)?
**A.** Its normalized growth is 0.978.

**Q.** And the normalized growth (locus YJL095W, strain BCK1 (second series), stronger effect = lower value)?
**A.** The normalized growth was 0.996.

**Q.** What about the normalized growth (locus YJL095W, strain BCK1, stronger effect = lower value) of the same molecule?
**A.** Its normalized growth is 0.971 and 1.02.

**Q.** What about the normalized growth (locus YJL115W, strain asf1, stronger effect = lower value) of the same molecule?
**A.** The normalized growth was 0.987.

**Q.** What about the normalized growth (locus YJL129C, strain trk1, stronger effect = lower value) of the same molecule?
**A.** The normalized growth was 0.965.

**Q.** And the normalized growth (locus YJL134W, strain LCB3, stronger effect = lower value)?
**A.** Its normalized growth is 0.999.

**Q.** What about the normalized growth (locus YJL154C, strain vps35, stronger effect = lower value) of the same molecule?
**A.** Its normalized growth is 0.98.

**Q.** And the normalized growth (locus YJL164C, strain tpk1, stronger effect = lower value)?
**A.** The normalized growth was 0.969.

**Q.** What about the normalized growth (locus YJL166W, strain qcr8, stronger effect = lower value) of the same molecule?
**A.** Its normalized growth is 0.972.

**Q.** What about the normalized growth (locus YJL168C, strain set2, stronger effect = lower value) of the same molecule?
**A.** Its normalized growth is 0.986.

**Q.** What about the normalized growth (locus YJL187C, strain SWE1 (second series), stronger effect = lower value) of the same molecule?
**A.** The normalized growth was 0.998.

**Q.** And the normalized growth (locus YJL187C, strain SWE1, stronger effect = lower value)?
**A.** Its normalized growth is 0.982.

**Q.** What about the normalized growth (locus YJR043C, strain POL32, stronger effect = lower value) of the same molecule?
**A.** The normalized growth was 0.966.

**Q.** What about the normalized growth (locus YJR066W, strain TOR1, stronger effect = lower value) of the same molecule?
**A.** The normalized growth was 0.965.
